# Measurements: PubChem BioAssay (NCATS)
# Records with an inconclusive call do not appear. Unmarked numbers belong to inactive results. The list shows a part of the results. Active and inactive are the calls of the source. Calls come from the whole dose curve; as a rule, active = well fitted curve in the direction sought with a large enough effect; inconclusive = small, poorly fitted or top-dose-only effect, or another doubt; inactive = no such curve, though single readings can be large; an effect the other way counts as inactive or inconclusive.
# How the values were obtained:
# [1] = molecular target: Rap guanine nucleotide exchange factor 3 (Homo sapiens) (UniProt O95398); test: Confirmatory qHTS for antagonist of cAMP-regulated guanine nucleotide exchange factor 3 (EPAC1) (AID 1645880); note: nearly all actives have a fitted effect of over 55% in size; note: potency is the fitted concentration of half-maximal effect
# Rap guanine nucleotide exchange factor 3 (Homo sapiens), sequence (O95398 whole entry, looked up): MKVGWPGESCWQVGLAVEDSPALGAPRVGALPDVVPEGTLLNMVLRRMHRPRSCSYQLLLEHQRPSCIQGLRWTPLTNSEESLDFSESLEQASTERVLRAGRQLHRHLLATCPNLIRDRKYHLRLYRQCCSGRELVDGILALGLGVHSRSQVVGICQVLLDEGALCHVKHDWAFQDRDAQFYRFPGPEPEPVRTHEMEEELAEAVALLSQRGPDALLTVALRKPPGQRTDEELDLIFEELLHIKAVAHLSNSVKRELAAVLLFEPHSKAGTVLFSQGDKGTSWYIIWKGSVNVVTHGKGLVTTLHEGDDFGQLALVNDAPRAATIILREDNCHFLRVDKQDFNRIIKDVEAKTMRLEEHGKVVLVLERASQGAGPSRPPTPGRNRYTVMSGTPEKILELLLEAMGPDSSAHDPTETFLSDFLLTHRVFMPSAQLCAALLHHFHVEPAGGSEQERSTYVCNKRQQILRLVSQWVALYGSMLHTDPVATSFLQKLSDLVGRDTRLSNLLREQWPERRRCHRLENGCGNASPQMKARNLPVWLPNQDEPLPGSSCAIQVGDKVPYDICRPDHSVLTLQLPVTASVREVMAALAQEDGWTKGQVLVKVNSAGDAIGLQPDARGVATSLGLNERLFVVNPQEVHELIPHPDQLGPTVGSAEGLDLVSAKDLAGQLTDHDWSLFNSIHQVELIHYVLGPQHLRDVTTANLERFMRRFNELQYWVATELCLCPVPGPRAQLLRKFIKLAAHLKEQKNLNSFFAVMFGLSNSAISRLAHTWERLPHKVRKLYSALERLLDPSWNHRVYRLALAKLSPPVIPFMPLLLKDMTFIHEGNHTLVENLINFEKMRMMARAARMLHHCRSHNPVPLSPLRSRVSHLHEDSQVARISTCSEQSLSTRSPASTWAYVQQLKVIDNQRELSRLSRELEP
# Summary of the method: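 Nucleotide exchange uses 100 nM EPAC1, 250 nM RAP1B-BODIPY-GDP and 50 uM GDP, with compounds in a concentration-titration series. After 5 min at room temperature, fluorescence (480 nm ex/540 nm em) is read every 5 min for 30 min. Data are normalized to control ATA and DMSO.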
# [2] = molecular target: Rap guanine nucleotide exchange factor 3 (Homo sapiens) (UniProt O95398); test: Confirmatory qHTS for agonist of cAMP-regulated guanine nucleotide exchange factor 3 (EPAC1) (AID 1645881); note: nearly all actives have a fitted effect of over 75% in size; note: potency is the fitted concentration of half-maximal effect;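 for activation: EPAC1 catalysed release of BODIPY-GDP from Rap1B seen as fluorescence loss; 100% = effect of cAMP agonist control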
# [3] = molecular target: Rap guanine nucleotide exchange factor 4 (Homo sapiens) (UniProt Q8WZA2); test: Confirmatory qHTS for agonist of cAMP-regulated guanine nucleotide exchange factor 4 (EPAC2) (AID 1645884);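 note: nucleotide exchange releases bodipy-GDP from Rap1 and this lowers its fluorescence; nearly all actives have a fitted effect of over 65% in size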; note: potency is the fitted concentration of half-maximal effect; for activation: % is set by controls: 0 for no effect and ±100 for the full control effect
# Rap guanine nucleotide exchange factor 4 (Homo sapiens), sequence (Q8WZA2 whole entry, looked up): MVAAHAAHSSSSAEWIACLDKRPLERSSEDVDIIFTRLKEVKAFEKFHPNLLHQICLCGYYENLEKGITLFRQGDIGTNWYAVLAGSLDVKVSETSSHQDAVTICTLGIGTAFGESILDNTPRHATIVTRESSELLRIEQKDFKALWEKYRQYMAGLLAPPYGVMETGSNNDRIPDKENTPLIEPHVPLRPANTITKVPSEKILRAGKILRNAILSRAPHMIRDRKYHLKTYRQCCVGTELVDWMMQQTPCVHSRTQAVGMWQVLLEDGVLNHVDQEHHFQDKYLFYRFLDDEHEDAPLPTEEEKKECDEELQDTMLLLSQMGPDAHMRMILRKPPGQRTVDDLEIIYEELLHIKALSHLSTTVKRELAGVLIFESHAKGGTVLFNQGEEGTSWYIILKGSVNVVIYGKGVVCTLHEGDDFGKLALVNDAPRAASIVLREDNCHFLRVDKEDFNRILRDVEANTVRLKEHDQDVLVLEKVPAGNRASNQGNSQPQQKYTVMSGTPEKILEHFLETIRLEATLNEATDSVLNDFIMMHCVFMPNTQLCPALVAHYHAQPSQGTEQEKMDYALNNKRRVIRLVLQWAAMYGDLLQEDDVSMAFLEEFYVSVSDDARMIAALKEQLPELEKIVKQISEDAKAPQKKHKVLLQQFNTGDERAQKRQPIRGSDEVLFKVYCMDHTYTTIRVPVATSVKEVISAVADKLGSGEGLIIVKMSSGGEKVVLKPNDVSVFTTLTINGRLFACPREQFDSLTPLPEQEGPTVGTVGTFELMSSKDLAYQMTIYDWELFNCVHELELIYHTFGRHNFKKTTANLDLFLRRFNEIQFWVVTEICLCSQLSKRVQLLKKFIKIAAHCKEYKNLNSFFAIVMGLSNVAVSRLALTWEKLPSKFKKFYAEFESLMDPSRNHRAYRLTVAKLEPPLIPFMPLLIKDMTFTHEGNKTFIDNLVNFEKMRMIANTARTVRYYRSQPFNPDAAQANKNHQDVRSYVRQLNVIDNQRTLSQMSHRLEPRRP
# [4] = molecular target: Rap guanine nucleotide exchange factor 3 (Homo sapiens) (UniProt O95398); test: Counterscreen qHTS for antagonist of cAMP-regulated guanine nucleotide exchange factor 3 (EPAC1) (AID 1645888);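 note: fluorescence loss as bound BODIPY-GDP is released from Rap1B; % of control where 0% means no effect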
# Summary of the method: (§1)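 Measured: fluorescence of BODIPY-GDP bound to Rap1B, which falls as exchange proceeds. Conditions include 50 uM competing GDP, 5 and 30 min reads, and a later cAMP challenge for antagonist detection.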
# [5] = molecular target: Vitamin D3 receptor (Homo sapiens) (UniProt P11473); test: qHTS for Inhibitors of the vitamin D receptor (VDR): Hit Validation using a Beta-Lactamase Assay (AID 602202); note: % is set by controls: 0 for no effect and ±100 for the full control effect
# Summary of the method: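 Stably transfected HEK293 cells express a VDR–GAL4 DNA-binding-domain fusion driving a UAS beta-lactamase reporter, stimulated by agonist LG190178. Compounds were added 4 h after plating and incubated 18 h. A FRET beta-lactam substrate was then added for 2 h and cleaved substrate emission read at 447 nm.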
# [6] = qHTS for Inhibitors of the vitamin D receptor (VDR): Hit Validation using a Cytotoxicity Assay (AID 602204);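 note: plate controls were DMSO for no effect and high-concentration cycloheximide for full effect; nearly all actives have a fitted effect of over 75% in size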
# Summary of the method: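 Cytotoxicity counterscreen measuring cellular ATP by CellTiter-Glo luminescence. Cells (20,000/well) plated 4 hours before compound addition, then exposed for 18 hours. Cycloheximide at high concentration as positive control, DMSO as negative.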
# [7] = molecular target: Phosphoglycerate kinase, glycosomal (Trypanosoma brucei brucei) (UniProt P07378); test: qHTS for inhibitors of Phosphogylcerate Kinase: Hit Validation Screen (AID 686980); conditions: TbPGK coupled GAPDH assay, Kinase-Glo luminescence; note: potency is the fitted concentration of half-maximal effect; nearly all actives have a fitted effect of over 65% in size
# Summary of the method: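 Luminescent ATP detection (Kinase-Glo Plus) follows a 60-minute room-temperature incubation, with wells lacking PGK as controls. Buffer: 100 mM TEA (pH 7.6), 5 mM MgCl2, 0.01% Tween-20. Coupling enzyme GAPDH (100 nM final) supplies unstable 1,3-BPG in-well.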
# [8] = molecular target: DNA polymerase iota (Homo sapiens) (UniProt Q9UNA4); test: qHTS for Inhibitors of Polymerase Iota: Confirmatory Assay for Cherry-picked Compounds (AID 720496); conditions: Pol iota primer extension, TAMRA/BHQ fluorescence; note: potency is the fitted concentration of half-maximal effect
# Summary of the method: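 Step 1: 10 nM Pol iota with compound, 15 min, room temperature. Step 2: 50 nM final quenched DNA substrate added. Step 3: fluorescence (ex 525, em 598 nm) read at 0 and after 10 min.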
# [9] = molecular target: Bifunctional 3'-5' exonuclease/ATP-dependent helicase WRN (Homo sapiens) (UniProt Q14191); test: qHTS for Inhibitors of WRN Helicase: Confirmatory Assay for Cherry-picked Compounds. (AID 720497); conditions: WRN helicase DNA unwinding, fluorescence kinetic; note: potency is the fitted concentration of half-maximal effect; nearly all actives have a fitted effect of over 65% in size
# Bifunctional 3'-5' exonuclease/ATP-dependent helicase WRN (Homo sapiens), sequence (Q14191 whole entry, looked up): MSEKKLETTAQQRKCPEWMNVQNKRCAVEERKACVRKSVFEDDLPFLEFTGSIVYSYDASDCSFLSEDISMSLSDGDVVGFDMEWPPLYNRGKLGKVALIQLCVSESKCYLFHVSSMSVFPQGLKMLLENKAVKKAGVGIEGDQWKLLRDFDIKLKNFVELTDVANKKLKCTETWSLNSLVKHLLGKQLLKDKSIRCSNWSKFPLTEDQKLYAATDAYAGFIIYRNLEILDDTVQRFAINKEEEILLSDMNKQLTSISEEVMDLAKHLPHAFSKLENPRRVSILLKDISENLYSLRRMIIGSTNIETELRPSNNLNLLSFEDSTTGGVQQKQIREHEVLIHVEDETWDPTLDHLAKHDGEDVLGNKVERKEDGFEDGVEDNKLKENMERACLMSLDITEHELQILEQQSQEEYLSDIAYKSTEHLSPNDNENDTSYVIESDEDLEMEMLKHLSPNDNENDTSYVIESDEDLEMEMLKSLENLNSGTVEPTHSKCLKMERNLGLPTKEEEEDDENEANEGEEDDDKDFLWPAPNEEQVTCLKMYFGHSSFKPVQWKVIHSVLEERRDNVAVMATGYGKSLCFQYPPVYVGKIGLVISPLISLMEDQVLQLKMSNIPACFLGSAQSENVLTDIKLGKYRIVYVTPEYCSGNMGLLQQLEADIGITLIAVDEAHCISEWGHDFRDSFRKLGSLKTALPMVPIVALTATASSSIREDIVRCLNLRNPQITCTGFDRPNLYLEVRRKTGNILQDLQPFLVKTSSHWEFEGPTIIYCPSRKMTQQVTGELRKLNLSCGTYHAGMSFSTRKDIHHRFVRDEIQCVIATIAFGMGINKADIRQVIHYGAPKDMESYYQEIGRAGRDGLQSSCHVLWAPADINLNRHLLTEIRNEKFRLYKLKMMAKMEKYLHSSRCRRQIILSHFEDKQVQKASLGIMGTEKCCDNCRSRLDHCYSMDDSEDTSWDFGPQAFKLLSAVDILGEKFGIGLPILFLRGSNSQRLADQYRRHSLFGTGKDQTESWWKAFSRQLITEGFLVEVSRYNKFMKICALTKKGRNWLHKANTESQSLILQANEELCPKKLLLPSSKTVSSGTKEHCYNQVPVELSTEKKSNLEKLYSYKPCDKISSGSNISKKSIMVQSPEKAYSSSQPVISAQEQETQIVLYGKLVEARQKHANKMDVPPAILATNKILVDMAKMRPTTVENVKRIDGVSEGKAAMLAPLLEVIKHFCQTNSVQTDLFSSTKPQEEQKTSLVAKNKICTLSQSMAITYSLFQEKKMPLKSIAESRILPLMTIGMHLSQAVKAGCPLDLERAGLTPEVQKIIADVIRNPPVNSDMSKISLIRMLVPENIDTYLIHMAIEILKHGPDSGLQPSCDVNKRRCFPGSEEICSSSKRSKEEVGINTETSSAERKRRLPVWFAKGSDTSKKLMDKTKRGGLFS
# Summary of the method: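 Helicase activity is tracked as a kinetic fluorescence signal (excitation 525 nm, emission 598 nm) after 100 nM forked duplex DNA and 2 mM ATP are added to 20 nM WRN that has been preincubated 15 min with compound at room temperature.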
# [10] = molecular target: Flap endonuclease 1 (Homo sapiens) (UniProt P39748); test: qHTS Assay for the Inhibitors of FEN1: Confirmatory Assay for Cherry-picked Compounds (AID 720498); conditions: FEN1 flap cleavage, TAMRA/BHQ2 fluorogenic DNA substrate; note: potency is the fitted concentration of half-maximal effect; nearly all actives have a fitted effect of over 60% in size
# Flap endonuclease 1 (Homo sapiens), sequence (P39748 whole entry, looked up): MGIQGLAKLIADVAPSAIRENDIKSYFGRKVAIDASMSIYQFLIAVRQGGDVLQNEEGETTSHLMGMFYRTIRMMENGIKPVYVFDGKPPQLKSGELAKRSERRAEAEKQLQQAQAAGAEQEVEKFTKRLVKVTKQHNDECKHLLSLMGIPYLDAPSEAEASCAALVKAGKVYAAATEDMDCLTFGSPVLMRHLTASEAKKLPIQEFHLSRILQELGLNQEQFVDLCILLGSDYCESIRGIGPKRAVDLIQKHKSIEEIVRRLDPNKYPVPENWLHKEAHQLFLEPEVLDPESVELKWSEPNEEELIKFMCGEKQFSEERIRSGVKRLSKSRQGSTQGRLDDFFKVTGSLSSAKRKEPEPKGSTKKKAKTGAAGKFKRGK
# Summary of the method: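 FEN1 at 10 nM was preincubated with compound for 15 min at room temperature, then 50 nM (final) double-flap DNA substrate was added. TAMRA fluorescence released from the BHQ-2-quenched flap was read at 0 and 15 min (ex 525/em 598 nm).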
# [11] = qHTS for Inhibitors of WRN Helicase: Thiazole Orange DNA Binding Counterscreen (AID 720499); conditions: thiazole orange DNA binding displacement, fluorescence;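 note: drop in dye fluorescence marks compound binding to DNA; potency is the fitted concentration of half-maximal effect; nearly all actives have a fitted effect of over 60% in size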
# Summary of the method: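 After pintool transfer of compounds into a thiazole orange/DNA mixture (100 nM and 50 nM respectively) and 15 min at room temperature, plates were imaged for fluorescence at 530 nm emission, 480 nm excitation.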
# [12] = molecular target: DNA polymerase kappa (Homo sapiens) (UniProt Q9UBT6); test: qHTS for Inhibitors of Polymerase Kappa: Confirmatory Assay for Cherry-picked Compounds (AID 720501); conditions: purified Pol-kappa, fluorescent strand-displacement substrate; note: potency is the fitted concentration of half-maximal effect
# Summary of the method: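 Human Pol-kappa, dispensed at 10 nM, was preincubated with compounds for 15 min at room temperature. Reactions were started with primer/template substrate (50 nM final) carrying a TAMRA reporter strand and BHQ-2-quenched template, and fluorescence (ex 525/em 598 nm) was read at 0 and 10 min.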
# [13] = molecular target: DNA polymerase eta (Homo sapiens) (UniProt Q9Y253); test: qHTS for Inhibitors of Polymerase Eta: Confirmatory Assay for Cherry-picked Compounds (AID 720502); conditions: Pol eta primer extension, TAMRA/BHQ fluorescence, 10 min; note: potency is the fitted concentration of half-maximal effect
# DNA polymerase eta (Homo sapiens), sequence (Q9Y253 whole entry, looked up): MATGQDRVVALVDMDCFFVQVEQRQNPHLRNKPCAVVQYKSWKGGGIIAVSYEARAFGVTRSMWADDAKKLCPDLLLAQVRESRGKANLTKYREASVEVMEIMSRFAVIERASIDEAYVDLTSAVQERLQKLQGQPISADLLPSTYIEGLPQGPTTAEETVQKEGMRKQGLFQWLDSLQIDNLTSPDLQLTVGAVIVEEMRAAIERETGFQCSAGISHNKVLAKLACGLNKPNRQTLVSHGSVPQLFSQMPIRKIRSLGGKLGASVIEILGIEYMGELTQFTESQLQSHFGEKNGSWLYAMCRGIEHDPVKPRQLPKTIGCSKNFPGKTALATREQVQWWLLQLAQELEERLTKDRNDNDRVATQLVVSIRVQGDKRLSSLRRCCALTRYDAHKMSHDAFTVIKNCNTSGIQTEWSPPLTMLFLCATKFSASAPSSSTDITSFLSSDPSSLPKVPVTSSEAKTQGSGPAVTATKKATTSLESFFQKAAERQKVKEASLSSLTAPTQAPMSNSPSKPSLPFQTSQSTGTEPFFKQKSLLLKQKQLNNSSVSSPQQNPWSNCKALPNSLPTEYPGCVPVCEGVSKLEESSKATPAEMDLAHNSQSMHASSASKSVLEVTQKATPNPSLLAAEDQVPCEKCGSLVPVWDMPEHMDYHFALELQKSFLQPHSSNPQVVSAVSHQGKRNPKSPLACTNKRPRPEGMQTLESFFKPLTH
# Summary of the method: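 Readout: TAMRA dequenching, ex 525/em 598 nm, read at 0 and 10 min. Enzyme: 10 nM human Pol eta, preincubated with compound 15 min RT. Substrate: 50 nM final annealed primer/reporter/template duplex.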
# [14] = molecular target: RecQ-like DNA helicase BLM (Homo sapiens) (UniProt P54132); test: qHTS for Inhibitors of WRN Helicase: BLM Helicase Counterscreen for WRN Inhibitors (AID 720503); conditions: Recombinant BLM helicase DNA unwinding, red fluorescence; note: potency is the fitted concentration of half-maximal effect; nearly all actives have a fitted effect of over 60% in size
# Summary of the method: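 Reactions were started with 100 nM DNA substrate and 2 mM ATP (final) after compound and 1 nM BLM stood 15 min at room temperature in Tris-HCl pH 8.0 buffer with NaCl, MgCl2, DTT and Tween-20. Two red-fluorescence reads 15 min apart were normalized against DMSO and no-enzyme wells.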
# [15] = molecular target: Rap guanine nucleotide exchange factor 4 (Homo sapiens) (UniProt Q8WZA2); test: Confirmatory qHTS for antagonist of cAMP-regulated guanine nucleotide exchange factor 4 (EPAC2) (AID 1645885); note: nearly all actives have a fitted effect of over 25% in size; note: potency is the fitted concentration of half-maximal effect; for activity change, negative = inhibition: % is set by controls: 0 for no effect and ±100 for the full control effect
# [16] = molecular target: Rap guanine nucleotide exchange factor 3 (Homo sapiens) (UniProt O95398); test: Counterscreen qHTS for agonist of cAMP-regulated guanine nucleotide exchange factor 3 (EPAC1) (AID 1645889); note: nearly all actives have a fitted effect of over 40% in size; note: potency is the fitted concentration of half-maximal effect; for activation: % of control where 0% means no effect
# Summary of the method: as §1
# [17] = molecular target: Tumor susceptibility gene 101 protein (Homo sapiens) (UniProt Q99816); test: qHTS Assay for Iinhibitors of HIV-1 Budding by Blocking the Interaction of PTAP/TSG101: Hit Validation (AID 651600); note: potency is the fitted concentration of half-maximal effect; nearly all actives have a fitted effect of over 70% in size
# Tumor susceptibility gene 101 protein (Homo sapiens), sequence (Q99816 whole entry, looked up, the tested form may be a part): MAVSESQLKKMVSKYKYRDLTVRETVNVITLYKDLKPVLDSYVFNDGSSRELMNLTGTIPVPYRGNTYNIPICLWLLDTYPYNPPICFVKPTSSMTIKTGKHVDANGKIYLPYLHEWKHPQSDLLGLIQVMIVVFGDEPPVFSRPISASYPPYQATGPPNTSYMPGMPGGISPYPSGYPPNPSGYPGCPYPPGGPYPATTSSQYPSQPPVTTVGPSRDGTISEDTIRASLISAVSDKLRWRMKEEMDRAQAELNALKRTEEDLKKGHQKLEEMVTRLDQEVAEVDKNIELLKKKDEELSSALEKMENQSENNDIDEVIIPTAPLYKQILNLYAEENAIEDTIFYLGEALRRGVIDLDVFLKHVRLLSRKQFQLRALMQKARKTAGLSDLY
# Summary of the method: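 Displacement of a FITC-labeled PTAP-motif peptide (50 nM) from the Tsg101 binding domain (10 uM) was monitored by fluorescence polarization after a 20 min room-temperature incubation.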
# [18] = qHTS for Inhibitors of the vitamin D receptor (VDR): Hit Validation using a Texas Red Assay (AID 602201); note: % is set by controls: 0 for no effect and ±100 for the full control effect
# Summary of the method: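 Fluorescence polarization (Ex 595/Em 615 nm) of Texas Red (7 nM) with 1.5 uM VDR-LBD and LG19078 (final concentrations). Compounds were incubated for 2 hours at room temperature.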
smiles,measurement,setting,value
COC(=O)C1C2c3ccccc3C(c3ccccc32)C1(C)C(=O)OC (stereo not given),Potency,[1],inactive
same,Potency,[2],inactive
same,activation,[3],"9.42% [at 17.1 µM, percent relative to cAMP agonist control]"
same,"activity change, negative = inhibition",[4],4.93% [at 30.8 µM]
COc1ccc(N2C(=O)/C(=C/c3ccco3)C(=O)NC2=S)cc1,outcome,[5],inactive
same,outcome,[6],inactive
same,Potency,[7],0.517 µM (active)
same,Potency,[8],1.06 µM (active)
same,Potency,[9],1.52 µM (active)
same,Potency,[10],21.3 µM (active)
same,Potency,[11],3.41 µM (active)
same,Potency,[12],0.67 µM (active)
same,Potency,[13],2.39 µM (active)
same,Potency,[14],0.215 µM (active)
same,Potency,[1],6.31 µM (active)
same,Potency,[2],inactive
same,activation,[3],"10.2% [at 17.1 µM, percent relative to cAMP agonist control]"
same,"activity change, negative = inhibition",[15],33.5% [at 12.7 µM]
same,"activity change, negative = inhibition",[4],-2.79% [at 30.8 µM]
O=c1oc2ccccc2c(O)c1C(c1ccc([N+](=O)[O-])cc1)c1c(O)c2ccccc2oc1=O,Potency,[1],15.8 µM (active)
same,Potency,[2],inactive
same,activation,[3],"0% [at 17.1 µM, percent relative to cAMP agonist control]"
same,"activity change, negative = inhibition",[4],-13.4% [at 30.8 µM]
N/C(=N\N=C/c1ccc(-c2ccc(O)c(C(=O)O)c2)o1)N[N+](=O)[O-],Potency,[1],4.78 µM (active)
same,Potency,[2],inactive
same,Potency,[3],inactive
same,outcome,[4],inactive
CCC(=NCCCO)c1c(O)n(-c2ccc(OC)cc2)c(=O)[nH]c1=O,Potency,[1],inactive
same,Potency,[2],inactive
same,activation,[3],"2.6% [at 17.1 µM, percent relative to cAMP agonist control]"
same,"activity change, negative = inhibition",[15],-12.3% [at 12.7 µM]
same,activation,[16],-4.42% [at 30.8 µM]
COc1ccc(N2C(=O)NC(=O)/C(=C/c3ccc([N+](=O)[O-])s3)C2=O)cc1,Potency,[1],33.8 µM (active)
same,Potency,[2],inactive
same,Potency,[3],inactive
same,Potency,[15],inactive
same,Potency,[16],inactive
CCn1c(O)c(C=Nc2ccc(N3CCOCC3)cc2)c(=O)n(CC)c1=S,Potency,[17],9.19 µM (active)
same,Potency,[1],inactive
same,Potency,[2],inactive
same,Potency,[3],112 µM (active)
same,Potency,[15],inactive
same,outcome,[4],inactive
O=c1cc(C(F)(F)F)c2cc3c4c(c2o1)CCCN4CCC3,Potency,[17],0.651 µM (active)
same,Potency,[1],inactive
same,Potency,[2],50.1 µM (active)
same,Potency,[3],39.8 µM (active)
same,Potency,[15],60.1 µM (active)
same,outcome,[4],inactive
same,Potency,[16],50.1 µM (active)
O=C1NC(=S)NC(=O)C1=Cc1cccn1-c1ccc(O)cc1,Potency,[18],inactive
same,Potency,[1],3.55 µM (active)
same,Potency,[2],inactive
same,activation,[3],"2.5% [at 17.1 µM, percent relative to cAMP agonist control]"
same,"activity change, negative = inhibition",[15],-7.44% [at 12.7 µM]
CCOC(=O)C1CCCN(c2ccc([N+](=O)[O-])c3nonc23)C1 (stereo not given),Potency,[1],inactive
same,Potency,[2],112 µM (active)
same,Potency,[3],100 µM (active)
same,Potency,[15],inactive
same,Potency,[16],39.8 µM (active)
O=C(c1ccco1)c1cn(Cc2ccccc2)c2ccccc12,Potency,[1],inactive
same,Potency,[2],inactive
same,Potency,[3],inactive
same,outcome,[4],inactive
same,Potency,[16],inactive
